From ChEMBL document CHEMBL3433997, “St. Jude Leishmania screening dataset” (2016)

What was measured:
Format in all cases: functional
[1] = molecular target: Solute carrier family 2, facilitated glucose transporter member 1 (Homo sapiens) (UniProt P11166); test: ST_JUDE_LEISH: Cytotoxicity at 2uM final concentration against transgenic Leishmania Mexicana promastigotes LmGLUT1 that are glucose transport deficient and complemented with the human glucose transporter GLUT1. Activity is measured by DNA content using SYBR green in vitro
Solute carrier family 2, facilitated glucose transporter member 1 (Homo sapiens), sequence (P11166 whole entry): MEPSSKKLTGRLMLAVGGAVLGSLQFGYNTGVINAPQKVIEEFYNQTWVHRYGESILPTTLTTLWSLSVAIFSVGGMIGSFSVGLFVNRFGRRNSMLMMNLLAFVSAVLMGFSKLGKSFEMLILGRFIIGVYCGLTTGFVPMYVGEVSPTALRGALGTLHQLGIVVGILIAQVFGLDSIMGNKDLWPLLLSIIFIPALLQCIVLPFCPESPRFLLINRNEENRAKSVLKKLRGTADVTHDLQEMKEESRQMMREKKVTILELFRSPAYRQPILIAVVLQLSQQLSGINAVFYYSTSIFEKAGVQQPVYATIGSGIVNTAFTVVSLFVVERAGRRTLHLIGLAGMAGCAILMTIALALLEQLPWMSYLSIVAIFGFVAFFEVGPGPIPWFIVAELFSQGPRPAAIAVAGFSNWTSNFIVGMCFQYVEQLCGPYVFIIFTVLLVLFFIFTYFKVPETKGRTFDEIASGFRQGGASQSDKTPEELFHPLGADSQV

[2] = molecular target: Hexose transporter 1 (Plasmodium falciparum) (UniProt O97467); test: ST_JUDE_LEISH: Cytotoxicity at 2uM final concentration against transgenic Leishmania Mexicana promastigotes LmPfHT that are glucose transport deficient and complemented with the Plasmodium falciparum hexose transporter. Activity is measured by DNA content using SYBR green in vitro
[3] = molecular target: Glucose transporter (Leishmania mexicana) (UniProt O61059); test: ST_JUDE_LEISH: Cytotoxicity at 2uM final concentration against transgenic Leishmania Mexicana promastigotes LmGT2 that are glucose transport deficient and complemented with the L. Mexicana glucose transporter 2. Activity is measured by DNA content using SYBR green in vitro

SMILES	inhibition [1]	inhibition [2]	inhibition [3]
CCN(CC)S(=O)(=O)c1ccc(CCOCCCCCNCC(O)c2cc(Cl)c(N)c(Cl)c2)s1 (stereo not drawn)	2.8%	-2.21%	1.26%
COc1ccc(-c2ccc([N+](=O)[O-])cc2C(=O)NCC(C)Oc2ccc(C(F)(F)F)cc2)cc1 (stereo not drawn)	-0.75%	-1.3%	-3.99%
CCCNC[C@@H](O)[C@H](Cc1ccccc1)NC(=O)c1cc(NCC)cc(N2CCCC2=O)c1	1.25%	2.29%	0.72%
O=C(NCc1ccc(F)cc1)Nc1ccc(-c2cccc(-c3nc4cc(C(F)(F)F)ccc4[nH]3)c2)cc1	3.93%	2.38%	-0.05%
CN1CCN(CC(O)CNC(=O)Nc2ccc(Br)cc2)CC1 (stereo not drawn)	3.01%	3.45%	-0.7%
CCCCCOc1c(CCC)cc(Cc2cnc(N)nc2N)cc1CCC	14.7%	12.3%	4.12%
Cc1cccc2nc(-c3ccc(-c4ccc(C(=O)NCCN5CCCC5)cc4)s3)[nH]c12	1.13%	0.54%	-0.1%
O=C(NCc1cccc2ccccc12)[C@@H]1CCCN1C(=O)c1ccc(O)c(-c2ccc(Cl)c(Cl)c2)c1	3.99%	2.59%	1.99%
O=C1CCCC1Sc1nc2ccccc2c(=O)n1-c1ccc(Cl)c(Cl)c1 (stereo not drawn)	2.33%	1.97%	-1.42%
COC(=O)c1cccc(CNCc2cccc(-c3cccc(-c4nc5cccc(C)c5[nH]4)c3)c2)c1	9.22%	8.21%	6.67%
CCOC(=O)C(NC(=O)Cc1ccccc1)C(C)C (stereo not drawn)	-2.58%	-2.35%	-3.14%
Cc1ccccc1Cc1cccc(/N=C(\N)Nc2ccc(Cl)cc2)n1	5.38%	5.38%	2.51%
NS(=O)(=O)CCc1cccc(Nc2nccc(-c3c(-c4cccc(NC(=O)c5c(F)cccc5F)c4)nn4ccccc34)n2)c1	4.25%	8.18%	1.61%
COc1ccc(-c2cc(C(F)(F)F)n3ncc(C(=O)Nc4cc(C)ccc4O)c3n2)cc1OC	4.34%	2.45%	0.56%
Cc1cc(=NN=Cc2ccc(Cl)cc2)c2cc(C(F)(F)F)ccc2[nH]1	1.05%	-4.87%	5.23%
Cc1ccc(NC(=O)Nc2ccc(S(=O)(=O)c3ccc(NC(=O)Nc4ccc(C)c(Cl)c4)cc3)cc2)cc1Cl	0.06%	-0.49%	1.78%
Cc1[nH]c(C)c(-c2ccc(-c3ccc(OC(F)(F)F)cc3)cc2)c(=O)c1Br	2.4%	4.25%	3.37%
COc1cc(NC(=O)/C=C/c2cc(F)cc(F)c2F)cc(OCCN2CCC3(CC2)OCCO3)c1	3.83%	3.1%	1.7%
COc1ccc(NC(=O)/C=C/c2ccccc2Cl)cc1OCCN1CCC(c2nc3ccccc3[nH]2)CC1	3.22%	1.68%	2.78%
CCOc1ccc(-c2nonc2NC(=O)c2ccc(OC(C)C)cc2)cc1OCC	2.72%	1.95%	3.68%
COc1ccc2nccc([C@@H](O)CN3CCC(NCc4cc5oc(=O)[nH]c5cc4F)CC3)c2c1	0.09%	0.65%	2.44%
Cc1c(S(=O)(=O)Nc2ccc3nccc(N4CCN[C@H](C)C4)c3c2)sc2ccc(Cl)cc12	-0.53%	0.48%	-2.96%
N#Cc1ccc(-c2ccc(C(=O)NCCCCN3CCC(c4cc(Br)c5c(c4O)CCCC5)CC3)cc2)cc1	0.25%	0.94%	-0.42%
COc1ccc(N2CCN(CCCCNC(=O)c3ccc(NC(=O)c4ccc(Cl)c(Cl)c4)cc3)CC2)c(OC)c1	2.23%	1.72%	1.65%

SMILES	inhibition [1]	inhibition [2]	inhibition [3]
Cc1cccc(CN2CCCN(Cc3ccc(C(=O)Nc4ccc(C)c(F)c4)cc3)CC2)c1	1.23%	4.06%	2.11%
Cc1ccc(C(=O)NC2C(=O)NC2c2ccccc2)c(C)c1 (stereo not drawn)	3.72%	4.84%	2.37%
O=C(NCCCCN1CCC(c2c[nH]c3ccccc23)CC1)c1ccc(-c2ccc(C(F)(F)F)cc2)cc1	0.97%	0.63%	-0.72%
COc1ccc(CN(C)CCCc2ccc(NC(=O)c3cc4ccccc4[nH]3)cc2)cc1OC	3.27%	1.65%	0.23%
N=C(N)NCCN(Cc1ccccc1)c1ccc(Cl)cc1	1.36%	-0.96%	1.25%
FC(F)(F)c1ccc2[nH]c(-c3ccc(-c4cccc(CNCC5CCCO5)c4)cc3)nc2c1 (stereo not drawn)	3.87%	2.83%	2.68%
N#Cc1cccc(C(=O)N2CCOC(CCN3CCC(c4ccccc4)CC3)(c3ccc(Cl)c(Cl)c3)C2)c1 (stereo not drawn)	4.51%	2.24%	2.33%
CC(Cc1ccc(OCCN2CCN(c3cccc(Cl)c3)CC2)cc1)NCC(O)c1cccc(Cl)c1 (stereo not drawn)	0.3%	0%	1.82%
Fc1ccc2[nH]c(-c3ccc(-c4ccc(CN5CCN(CCN6CCOCC6)CC5)cc4)cc3)nc2c1	5.88%	4.38%	1.45%
Cc1cc(F)ccc1[C@H]1C[C@H](N2CCOCC2)CCN1C(=O)N(C)[C@@H](C)c1cc(C(F)(F)F)cc(C(F)(F)F)c1	0.71%	0.17%	-0.74%
CC(Oc1ccc(Cl)cc1)C(=O)Nc1cc(C(F)(F)F)ccc1N1CCOCC1 (stereo not drawn)	8.02%	10.4%	6.86%
CC(C)NCc1ccc(-c2cccc(NC(=O)c3ccc(C#N)cc3)c2)cc1	6.75%	4.9%	7.32%
Cc1cccc2nc(-c3cccc(-c4ccc(NC(=O)NC5CC5c5ccccc5)cc4)c3)[nH]c12 (stereo not drawn)	6.4%	3.69%	5.64%
Cc1n[nH]c2cc(Nc3ccnc(Nc4ccc(CN5CCOCC5)cc4)n3)ccc12	12.7%	9.89%	14.2%
O=C(/C=C/c1ccc(-c2nc3ccc(Cl)cc3[nH]2)cc1)NCc1cccc(F)c1	4.5%	4.66%	4.07%
O=S(=O)(c1c(Cl)cc(Cl)cc1Cl)N1CCCCC(c2ccc(F)c(F)c2)=N1	0.21%	2.09%	1.47%
Fc1ccc2c(NN=CC=Cc3ccccc3)ccnc2c1	12.7%	9.84%	11.3%
CC1CCN(Cc2cccc(C(=O)NCc3ccc(F)c(-c4cccc(CN5CCN[C@@H](C)C5)c4)c3)c2)CC1	1.17%	0.82%	1.82%
CC(N)(Cc1ccc(O)cc1)c1nnn[nH]1 (stereo not drawn)	-0.06%	1.3%	-0.23%
CCn1c(Sc2ccc([N+](=O)[O-])c(C#N)c2)nnc1-c1ccc(Cl)cc1	9.05%	7.38%	12.8%
Cc1ccc(NC(=O)Nc2ccc(Cl)cc2)cc1-c1cccc(C(=O)Nc2ccc(F)cc2)c1	-1.9%	2.5%	5.14%
Cc1cccc(-c2cc3cc(Nc4ccnc5cc(-c6nccs6)ccc45)ccc3[nH]2)c1	1.71%	-0.37%	1.12%
FC(F)(F)c1ccc2[nH]ccc(=NN=Cc3ccc(Cl)cc3)c2c1	3.42%	3.11%	2.9%
Cc1cc(=NN=Cc2ccccc2F)c2cc(F)ccc2[nH]1	1.79%	3.14%	0.82%

SMILES	inhibition [1]	inhibition [2]	inhibition [3]
COc1cc(NCC2(CNCc3cn(Cc4ccccc4)c4ccccc34)CCCCC2)nc2ccccc12	-0.66%	-0.02%	-0.38%
OC1(c2ccc(Br)cc2)CCN(C2CCN(Cc3ccccc3)CC2)CC1	5.8%	6.01%	3.71%
Oc1cccc(Nc2nc(NCC3CCCO3)c3ccccc3n2)c1 (stereo not drawn)	27%	24.8%	9.1%
Cc1cc(=O)c(-c2ccc(Oc3ccc(C(F)(F)F)cc3)cc2)c(C)n1O	-1.23%	-2.25%	-1.9%
Cc1cccc2nc(-c3ccc(-c4cccc(NC(=O)Cc5c[nH]cn5)c4)cc3)[nH]c12	1.52%	3.26%	-1.21%
COc1ccc(-c2cccc(NC(=O)c3cccs3)c2)cc1CN1CCCN(C)CC1	0.38%	0.37%	-1.25%
COc1ccc(C2CC(c3cccs3)=NN2C(=O)c2ccccc2)cc1OC (stereo not drawn)	6.92%	1.98%	5.57%
COc1ccc(OC)c2c1CCN(CCN1CCC(C(=O)Nc3ccc(C(=O)Nc4ccc(Cl)cc4)cc3)CC1)C2	1.55%	0.47%	0.22%
O=C(Nc1ccc(-c2cccc(-c3nc4cc(C(F)(F)F)ccc4[nH]3)c2)cc1)c1ccc(=O)[nH]n1	3.7%	2.75%	2.97%
COc1ccc2nccc([C@@H](O)CN3CCC(NC(=O)/C=C/c4ccc5ccccc5n4)CC3)c2c1	15.2%	13.2%	7.42%
CCC(CSC1CCCCC1)N(C)CCN(C)C(CC)CSC1CCCCC1 (stereo not drawn)	7.39%	36.7%	4.54%
O=C(O)c1cccc2c(-c3ccncc3)cccc12	0.79%	1.26%	1.31%
COc1ccc(CCNC(=O)c2cc3c(=O)n4cccc(C)c4nc3n(C)c2=N)cc1	13.4%	10.1%	15.2%
O=C(Nc1ccc2[nH]c(-c3ccccc3)nc2c1)c1cc(-c2ccc3c(c2)OCCO3)n[nH]1	12.2%	11.6%	11.4%
COc1ccc(Cl)cc1N1CCN(CCCNC(=O)c2ccc(-c3nc4cnccc4[nH]3)c(Br)c2)CC1	0.19%	-0.19%	-0.85%
N=c1n(CCN2CCCCC2)c2ccccc2n1CC(O)c1cccc(Br)c1 (stereo not drawn)	3.65%	4.03%	3.65%
CSc1ccccc1NC(=S)NC1CCN(CCCCCNC(=O)/C=C/c2ccc(Cl)c(Cl)c2)CC1	4.66%	4.89%	4%
Cc1cc(=NN=Cc2cccc(Cl)c2)c2cc(F)ccc2[nH]1	5.23%	5.15%	4.84%
NCc1ccc(-c2ccccc2CNC2CCN(Cc3ccccc3)CC2)cc1	2.4%	2.46%	1.44%
COc1ccc2[nH]c(C)cc(=NN=Cc3ccccc3F)c2c1	-0.29%	2.87%	-2.38%
N#Cc1ccc(C(=O)Nc2ccc(-c3cccc(CN4CCCC4)c3)cc2)cc1	4.22%	1.49%	-0.82%
CCCNCc1ccc(-c2ccc(CN(C(=O)c3nn(-c4ccccc4)nc3C)C(C)CN(C)C)cc2)nc1 (stereo not drawn)	1.37%	0.07%	6.31%
COc1ccc2nccc([C@@H](O)CN3CCC(NCc4cc5cccc(OC)c5o4)CC3)c2c1	1.32%	3.57%	-0.75%
